Bioassay records deposited in PubChem BioAssay by National Center for Advancing Translational Sciences (NCATS).
Rows were chosen to be rich in hits. Some 10% of all compounds tested hit in one or more screens of this group.
3T3 cytotox – NIH 3T3 cell cytotoxicity. hit rate 4.3% among 94,000. NIH 3T3 viability, CellTiter-Glo ATP luminescence, 48-72 h. Potency, µM (titrated, usually from 96.7 µM), inactives show top-dose activity change, negative = cytotoxicity, most hits filed as inhibitors; note: % is set by controls: 0 for no effect and ±100 for the full control effect; nearly all actives have a fitted effect of over 55% in size
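Cytotoxicity is measured as loss of cellular ATP: NIH 3T3 cells (400/well) are exposed to compound for 48 or 72 hr at 37 °C, then CellTiter-Glo luminescence is imaged after 10 min at room temperature.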
GPT2 inh – inhibitors of human GPT2 alanine aminotransferase; hit rate 0.25% among 100,000; Q8TD30; AID 1671188; Potency, µM (doses to about 57.7 µM), inactives show at the highest dose activity change, negative = inhibition, usual class: inhibitors; Recombinant GPT2, coupled pyruvate oxidase/HRP Amplex Red fluorescence; note: % is set by controls: 0 for no effect and ±100 for the full control effect; nearly all actives have a fitted effect of over 60% in size
Target sequence (Q8TD30 whole entry, looked up): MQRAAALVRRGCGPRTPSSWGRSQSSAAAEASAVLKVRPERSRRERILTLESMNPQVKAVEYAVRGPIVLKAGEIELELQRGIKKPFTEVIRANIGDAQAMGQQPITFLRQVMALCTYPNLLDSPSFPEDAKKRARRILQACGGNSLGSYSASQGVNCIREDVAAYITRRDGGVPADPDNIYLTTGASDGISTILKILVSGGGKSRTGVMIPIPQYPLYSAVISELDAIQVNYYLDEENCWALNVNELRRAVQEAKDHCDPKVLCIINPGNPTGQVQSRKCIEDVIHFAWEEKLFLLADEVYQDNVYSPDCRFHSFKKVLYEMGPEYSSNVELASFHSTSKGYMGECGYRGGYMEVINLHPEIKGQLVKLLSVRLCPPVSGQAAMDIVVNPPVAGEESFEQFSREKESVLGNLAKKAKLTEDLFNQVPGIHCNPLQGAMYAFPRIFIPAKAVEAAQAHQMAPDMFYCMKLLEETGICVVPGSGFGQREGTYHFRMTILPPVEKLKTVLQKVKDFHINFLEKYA
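Fluorescence read-out: pyruvate from GPT2 turnover coupled to pyruvate oxidase, HRP and Amplex Red (0.2mM ThPP, 0.2U/mL PO and HRP, 50uM Amplex final). Substrates 250uM a-KG, 2mM L-alanine; enzyme 10ng/uL; 30 min RT.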
FLuc inh-1 – Photinus pyralis luciferase inhibition | purified P. pyralis luciferase, luminescence, biochemical | Potency, µM (top dose mostly 115 µM), hits mostly inhibitors | hit rate 2.5% among 76,000; note: % is set by controls: 0 for no effect and ±100 for the full control effect; nearly all actives have a fitted effect of over 65% in size
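Biochemical qHTS: compound (6-point titration) added to 10uM D-luciferin plus 10uM ATP in Tris acetate pH 7.5 buffer with Mg, Tween-20 and BSA, then purified enzyme at 10nM; light output imaged.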
NPR1 antag – blocks ANP-stimulated signaling of human Npr1 receptor; P16066; HEK293 hNpr1 GloSensor cGMP, ANP-stimulated luminescence; Potency, µM (titrated, usually from 46.3 µM), for inactives: at the highest dose activity change, negative = inhibition, actives largely listed as inhibitors; hit rate 1.6% among 76,000; AID 1347048; calls by dose curve; note: % is set by controls: 0 for no effect and ±100 for the full control effect; nearly all actives have a fitted effect of over 60% in size
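Compound pre-incubated 30 min at room temperature on GloSensor-loaded HEK293 cells stably carrying hNpr1 and the pGS-40F cGMP biosensor. Stimulation uses hNppA at 0.1 nM final; luminescence is taken at baseline and 20 min post-agonist.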
HEK cytotox – HEK 293 cell cytotoxicity; hit rate 6.6% among 94,000; Potency, µM (highest dose often 115 µM), for the others: at the highest dose activity change, negative = cytotoxicity, hits mostly inhibitors; AID 1345083; HEK 293 viability, ATP luminescence (CellTiter-Glo), 48-72 h; note: % is set by controls: 0 for no effect and ±100 for the full control effect; nearly all actives have a fitted effect of over 60% in size
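Luminescence from cellular ATP, measured with CellTiter-Glo, indicates HEK 293 viability. Cells plated at 250 cells/well are treated with compound for 48 or 72 hr at 37 degree Celsius before reagent addition.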
FLuc SDR -ATP – binders stabilizing firefly luciferase, without ATP; shares compounds with FLuc inh-1; Purified FLuc-C-HiBiT, Nano-Glo HiBiT luminescence, no ATP; Potency, µM (top dose mostly 32.7 µM), for inactives: at the top dose activation (signal gain), usual class: activators; hit rate 7.8% among 1,300; note: nearly all actives have a fitted effect of over 55% in size
FLuc SDR ATP – binders stabilizing firefly luciferase, plus ATP; hit rate 8.7% among 1,300; AID 1963319; shares compounds with FLuc inh-1; purified FLuc-C-HiBiT + ATP, HiBiT complementation luminescence; Potency, µM (titrated, usually from 32.7 µM), for the others: top-dose activation (gain of signal), usual class: activators;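 note: signal reports ligand binding via conformational change of the enzyme rather than luciferase catalysis; % of control where 0% means no effect; nearly all actives have a fitted effect of over 55% in size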
FLuc inh-2 – blocks firefly luciferase enzymatic activity. shares compounds with FLuc inh-1. purified FLuc-C-HiBiT enzyme, luciferin luminescence. Potency, µM (highest dose often 32.7 µM), inactives show at the highest dose activity change, negative = inhibition, usual class: inhibitors. hit rate 42% among 1,300. AID 1963320; note: % is set by controls: 0 for no effect and ±100 for the full control effect; nearly all actives have a fitted effect of over 70% in size
* = called active by the depositor; i = inactive; ? = inconclusive; nt = no result shown; [ ] = remark or other dose. Unless noted, calls come from the whole dose curve; as a rule, active = well fitted curve in the direction sought with a large enough effect; inconclusive = small, poorly fitted or top-dose-only effect, or another doubt; inactive = no such curve, though single readings can be large; an effect the other way counts as inactive or inconclusive. Potency is the fitted concentration of half-maximal effect.

SMILES	3T3 cytotox	GPT2 inh	FLuc inh-1	NPR1 antag	HEK cytotox	FLuc SDR -ATP	FLuc SDR ATP	FLuc inh-2
O=C(C1CCCN1C(=O)c1cccc(Cl)c1)N1CCC(c2nc3ccncc3[nH]2)C1 (stereo not drawn)	4%	i	nt	nt	i	nt	nt	nt
Fc1ccc2oc([C@H]3CCN(Cc4ccc(F)c(F)c4)C3)nc2c1	-26%[138 µM]	-13%[88.5 µM]	i	2%[70.6 µM]	?	nt	nt	nt
O=C(CCC1CCN(S(=O)(=O)c2ccccc2)CC1)NCc1ccc(F)cc1	?	3%	i	-25%	?	nt	nt	nt
COCC1CCN(c2ccc(-c3nc(-c4ccccc4C)no3)cn2)C1 (stereo not drawn)	-25%	-22%	14µM*	?	?	14%	16%	?
O=Cc1cccc(-c2ccc(C(=O)O)o2)c1	i	0%[88.5 µM]	nt	nt	i	nt	nt	nt
Fc1ccc(-n2ncc3c(N4CCCCC4)nc(NN4CCOCC4)nc32)cc1	nt	nt	nt	nt	nt	11%	8%	3%
Cc1noc(C)c1-c1cc2c(cc(C)n2C)c(-c2ccnn2C)n1	?	4%[88.5 µM]	i	-5%[70.6 µM]	?	nt	nt	nt
COCCN1C(=O)c2ccccc2C(C(=O)Nc2ccc(F)cc2)C12CCCC2 (stereo not drawn)	-13%	i	i	2%	7%	nt	nt	nt
CN1CCN(c2cc(=O)c3ccnc(-c4ccc(Cl)cc4)c3o2)CC1	?	-13%[88.5 µM]	i	-13%[70.6 µM]	-6%[172 µM]	nt	nt	nt
O=C1OC(CN2CCOCC2)CN1/N=C/c1ccc([N+](=O)[O-])o1 (stereo not drawn)	nt	i	nt	nt	nt	nt	nt	nt
O=C1c2cnc(-c3ccccc3)nc2OCCN1Cc1ccccc1	?	1%[88.5 µM]	11µM*	-11%[70.6 µM]	?	15%[49.3 µM]	10%[49.3 µM]	-20%[49.3 µM]
O=C(Nc1ccc2oc(-c3ccccc3F)nc2c1)c1ccccc1Cl	nt	nt	nt	nt	nt	20%	17%	?
O=C(NCCCc1ccccc1)c1nc2sccn2c1-c1ccc(C(F)(F)F)cc1	?	2%	nt	nt	?	nt	nt	nt
CN(Cc1ccccc1)C(=O)c1ccc(N2CC3CC(C2)[C@H]2CCCC(=O)N2C3)nc1 (stereo partly drawn)	i	-12%	i	1%	12%	nt	nt	nt
O=C1c2cnc(-c3ccc(F)cc3)nc2OCCN1CC1CC1	nt	nt	nt	nt	nt	?	?	14µM*
O=C(NCC(=O)N1CCN(c2ncccn2)CC1)c1ccc(-c2cnc3ccccc3c2)cc1	?	i	nt	nt	?	nt	nt	nt
Fc1ccccc1-c1nc(-c2ccccc2)no1	nt	nt	nt	nt	nt	?	?	1.6µM*
COc1ccccc1-c1nc2cc(NC(=O)c3ccccc3Cl)ccc2o1	nt	nt	nt	nt	nt	16%	13%	?
COc1ccc(Nc2ccnc(N3CCCC(C(=O)NCC4CC4)C3)n2)cc1 (stereo not drawn)	?	-5%	nt	nt	?	nt	nt	nt
COc1ccc(CN2C[C@H](O)C[C@H]2c2nc(-c3ccncc3)no2)cc1	-11%[174 µM]	-5%[88.5 µM]	i	0%[70.6 µM]	?	nt	nt	nt
O=C(CN1CCCc2nc(-c3ccncc3)ncc2C1=O)NCCN1CCOCC1	-1%	i	i	-21%	-4%	nt	nt	nt
Cc1ccc(C(=O)Nc2cccc3cccnc23)cc1Cl	nt	nt	nt	nt	nt	9%	8%	-14%
O=C(Cc1ccc(F)cc1)NC1CCN(Cc2cccc(-c3ccc(F)c(F)c3)c2)CC1	-26%	-5%	nt	nt	0%	nt	nt	nt
